Laboratory results: PubChem BioAssay AID1159580 (chemical genetic matrix, 2015)
Values joined by “and” are separate entries in the source; they are usually repeats but may differ in a detail not shown here. Identical values can stand only once. In all, about 5,500 compounds went through this assay and about 2,000 (36%) were called active. Not shown: some 18% with an inconclusive outcome. Rule as the data show it: active = normalized growth mostly below about 0.91 (no sharp cut-off); inconclusive = no clear call, values can overlap the other calls; inactive = mostly above about 0.92. This is one part of the list.

Test: chemical genetic growth profiling, strain panel (AID 1159580);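 also: tested at 20 µM; growth read once vehicle control cultures reached saturation at 30 °C; 1 = growth at the plate median or of vehicle wells; lower values mean less growth of the strain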
Details: S. cerevisiae deletion strains, growth OD

Measured: normalized growth

O=C(O[C@@H]1Cc2c(O)cc(O)cc2O[C@@H]1c1cc(O)c(O)c(O)c1)c1cc(O)c(O)c(O)c1
active: locus YAL021C, strain ccr4, stronger effect = lower value 0.284 | locus YAL026C, strain drs2, stronger effect = lower value 0.781 | locus YAL030W, strain snc1, stronger effect = lower value 0.874 | locus YBL061C, strain skt5, stronger effect = lower value 0.77 | locus YBR009C, strain hhf1, stronger effect = lower value 0.823 | locus YBR023C, strain chs3, stronger effect = lower value 0.746 | locus YBR229C, strain ROT2, stronger effect = lower value 0.889 | locus YBR231C, strain swc5, stronger effect = lower value 0.688 | locus YBR279W, strain paf1, stronger effect = lower value 0.821 | locus YCL011C, strain gbp2, stronger effect = lower value 0.855 | locus YCL029C, strain bik1, stronger effect = lower value 0.866 | locus YCL061C, strain MRC1, stronger effect = lower value 0.913 | locus YDL035C, strain GPR1, stronger effect = lower value 0.333 | locus YDL074C, strain BRE1, stronger effect = lower value 0.576 | locus YDL101C, strain DUN1, stronger effect = lower value 0.385 | locus YDL192W, strain arf1, stronger effect = lower value 0.872 | locus YDR069C, strain doa4, stronger effect = lower value 0.413 | locus YDR137W, strain rgp1, stronger effect = lower value 0.839 | locus YDR162C, strain NBP2, stronger effect = lower value 0.14 | locus YDR297W, strain sur2, stronger effect = lower value 0.832 | locus YDR334W, strain swr1, stronger effect = lower value 0.837 | locus YDR335W, strain msn5, stronger effect = lower value 0.879 | locus YDR388W, stronger effect = lower value 0.929 | locus YDR502C, strain sam2, stronger effect = lower value 0.855 | locus YEL003W, strain gim4, stronger effect = lower value 0.85 | locus YEL037C, strain rad23, stronger effect = lower value 0.905 | locus YER015W, strain faa2, stronger effect = lower value 0.682 | locus YER111C, strain swi4, stronger effect = lower value 0.845 | locus YER167W, strain BCK2, stronger effect = lower value 0.801 | locus YFR010W, strain ubp6, stronger effect = lower value 0.865 | locus YGL086W, strain mad1, stronger effect = lower value 0.776 | locus YGL173C, strain kem1, stronger effect = lower value 0.567 | locus YGL248W, strain PDE1, stronger effect = lower value 0.536 | locus YGL253W, strain hxk2, stronger effect = lower value 0.794 | locus YGR135W, strain pre9, stronger effect = lower value 0.861 | locus YHR013C, strain ard1, stronger effect = lower value 0.663 | locus YHR027C, strain rpn1, stronger effect = lower value 0.52 | locus YHR129C, strain ARP1, stronger effect = lower value 0.586 | locus YHR142W, strain chs7, stronger effect = lower value 0.749 | locus YHR200W, strain rpn10, stronger effect = lower value 0.855 | locus YIL066C, strain RNR3, stronger effect = lower value 0.176 | locus YIL073C, strain SPO22, stronger effect = lower value 0.226 | locus YJL095W, strain BCK1 (second series), stronger effect = lower value 0.882 | locus YJL134W, strain LCB3, stronger effect = lower value 0.914 | locus YJL164C, strain tpk1, stronger effect = lower value 0.808 | locus YJL166W, strain qcr8, stronger effect = lower value 0.744 | locus YJL187C, strain SWE1 (second series), stronger effect = lower value 0.29 | locus YJL187C, strain SWE1, stronger effect = lower value 0.837 | locus YJR043C, strain POL32, stronger effect = lower value 0.317 | locus YJR075W, strain HOC1, stronger effect = lower value 0.704 | locus YKL190W, strain CNB1, stronger effect = lower value 0.26 | locus YLL001W, strain dnm1, stronger effect = lower value 0.897 | locus YLL026W, stronger effect = lower value 0.899 | locus YLR027C, strain aat2, stronger effect = lower value 0.829 | locus YLR039C, strain RIC1, stronger effect = lower value 0.331 | locus YLR058C, strain SHM2, stronger effect = lower value 0.373 | locus YLR221C, strain rsa3, stronger effect = lower value 0.87 | locus YLR258W, strain gsy2, stronger effect = lower value 0.898 | locus YLR262C, strain YPT6 (second series), stronger effect = lower value 0.835 | locus YLR268W, strain sec22, stronger effect = lower value 0.832 | locus YLR320W, strain mms22, stronger effect = lower value 0.877 | locus YLR330W, strain CHS5, stronger effect = lower value 0.776 | locus YLR342W, strain FKS1 (second series), stronger effect = lower value 0.297 | locus YLR342W, strain FKS1, stronger effect = lower value 0.649 | locus YLR357W, strain rsc2, stronger effect = lower value 0.704 | locus YLR370C, strain arc18, stronger effect = lower value 0.89 | locus YLR371W, strain rom2, stronger effect = lower value 0.677 | locus YLR418C, strain cdc73, stronger effect = lower value 0.625 | locus YML016C, strain PPZ1, stronger effect = lower value 0.114 | locus YMR058W, strain fet3, stronger effect = lower value 0.174 | locus YMR205C, strain PFK2, stronger effect = lower value 0.821 | locus YMR223W, strain ubp8, stronger effect = lower value 0.887 | locus YMR231W, strain pep5, stronger effect = lower value 0.496 | locus YMR307W, strain GAS1, stronger effect = lower value 0.429 | locus YNL067W, strain RPL9B, stronger effect = lower value 0.692 | locus YNL071W, strain lat1, stronger effect = lower value 0.878 | locus YNL128W, strain TEP1, stronger effect = lower value 0.13 | locus YNL153C, strain GIM3, stronger effect = lower value 0.665 | locus YNL209W, strain ssb2, stronger effect = lower value 0.44 | locus YNL233W, strain BNI4, stronger effect = lower value 0.651 | locus YNL322C, strain KRE1, stronger effect = lower value 0.26 | locus YNR052C, strain pop2, stronger effect = lower value 0.861 | locus YOL006C, strain TOP1, stronger effect = lower value 0.324 | locus YOR001W, strain rrp6, stronger effect = lower value 0.875 | locus YOR061W, strain CKA2, stronger effect = lower value 0.484 | locus YOR069W, strain VPS5, stronger effect = lower value 0.526 | locus YOR070C, strain gyp1, stronger effect = lower value 0.767 | locus YOR080W, strain dia2, stronger effect = lower value 0.754 | locus YOR083W, strain WHI5, stronger effect = lower value 0.882 | locus YOR106W, strain vam3, stronger effect = lower value 0.316 | locus YOR184W, strain ser1, stronger effect = lower value 0.808 | locus YOR265W, strain rbl2, stronger effect = lower value 0.912 | locus YOR270C, strain vph1, stronger effect = lower value 0.499 | locus YPL051W, strain arl3, stronger effect = lower value 0.539 | locus YPL055C, strain LGE1, stronger effect = lower value 0.249 | locus YPL106C, strain sse1, stronger effect = lower value 0.762 | locus YPL241C, strain CIN2, stronger effect = lower value 0.741 | strain wtn01, stronger effect = lower value 0.832
0.798 (active) and 1.02 (inactive): locus YHR030C, strain SLT2, stronger effect = lower value
inactive: locus YBR021W, strain FUR4, stronger effect = lower value 1.01 | locus YBR171W, strain sec66, stronger effect = lower value 0.976 | locus YCL016C, strain dcc1, stronger effect = lower value 0.934 | locus YCL069W, strain vba3, stronger effect = lower value 0.94 | locus YCR088W, strain abp1, stronger effect = lower value 1.01 | locus YDL005C, strain med2, stronger effect = lower value 0.994 | locus YDL040C, strain nat1, stronger effect = lower value 0.979 | locus YDL185W, strain tfp1, stronger effect = lower value 0.994 | locus YDR001C, strain nth1, stronger effect = lower value 1 | locus YDR101C, strain arx1, stronger effect = lower value 0.966 | locus YDR159W, strain sac3, stronger effect = lower value 1.02 | locus YDR195W, strain ref2 0.905 | locus YDR318W, strain mcm21, stronger effect = lower value 0.951 | locus YDR392W, strain spt3, stronger effect = lower value 0.931 | locus YEL061C, strain CIN8 (second series), stronger effect = lower value 0.982 | locus YER016W, strain bim1, stronger effect = lower value 0.978 | locus YER110C, stronger effect = lower value 1.03 | locus YER155C, strain BEM2 (second series), stronger effect = lower value 0.893 | locus YER155C, strain BEM2, stronger effect = lower value 0.955 | locus YGL078C, strain dbp3, stronger effect = lower value 1.01 | locus YGL167C, strain pmr1, stronger effect = lower value 0.981 | locus YGL227W, strain vid30, stronger effect = lower value 1.02 | locus YGL240W, strain doc1, stronger effect = lower value 0.961 | locus YGR078C, strain PAC10, stronger effect = lower value 0.865 | locus YGR252W, strain gcn5, stronger effect = lower value 0.864 | locus YHR079C, strain IRE1 (second series), stronger effect = lower value 0.999 | locus YHR079C, strain IRE1, stronger effect = lower value 1.03 | locus YHR094C, strain hxt1, stronger effect = lower value 1.01 | locus YIL125W, strain kgd1, stronger effect = lower value 1 | locus YIR030C, strain dcg1, stronger effect = lower value 0.999 | locus YJL092W, strain hpr5, stronger effect = lower value 0.986 | locus YJL115W, strain asf1, stronger effect = lower value 0.988 | locus YJL129C, strain trk1, stronger effect = lower value 1.02 | locus YJL154C, strain vps35, stronger effect = lower value 0.992 | locus YJL168C, strain set2, stronger effect = lower value 0.998 | locus YJR066W, strain TOR1, stronger effect = lower value 0.936 | locus YKL009W, strain mrt4, stronger effect = lower value 1.04 | locus YKL068W, stronger effect = lower value 1 | locus YKL085W, strain MDH1 (second series), stronger effect = lower value 1.01 | locus YKL085W, strain MDH1, stronger effect = lower value 1.01 | locus YKL160W, strain elf1, stronger effect = lower value 0.936 | locus YKR001C, strain vps1, stronger effect = lower value 0.914 | locus YKR026C, strain gcn3, stronger effect = lower value 0.998 | locus YKR091W, strain srl3, stronger effect = lower value 0.996 | locus YLL041C, strain sdh2, stronger effect = lower value 0.962 | locus YLR102C, strain apc9, stronger effect = lower value 1.04 | locus YLR113W, strain HOG1, stronger effect = lower value 1.06 | locus YLR262C, strain YPT6, stronger effect = lower value 0.664 | locus YLR384C, strain iki3, stronger effect = lower value 0.94 | locus YML032C, strain rad52, stronger effect = lower value 1.01 | locus YML120C, strain ndi1, stronger effect = lower value 0.967 | locus YML124C, strain tub3, stronger effect = lower value 1 | locus YMR078C, strain ctf18, stronger effect = lower value 1.01 | locus YMR125W, strain sto1, stronger effect = lower value 1.07 | locus YMR129W, stronger effect = lower value 0.973 | locus YNL183C, strain NPR1, stronger effect = lower value 0.968 | locus YNL248C, strain rpa49, stronger effect = lower value 0.952 | locus YNL250W, strain rad50, stronger effect = lower value 1.02 | locus YNL271C, strain bni1, stronger effect = lower value 1 | locus YNL298W, strain CLA4, stronger effect = lower value 1 | locus YNL307C, strain MCK1, stronger effect = lower value 0.99 | locus YNL322C, strain KRE1 (second series), stronger effect = lower value 1.04 | locus YNR049C, strain mso1, stronger effect = lower value 0.986 | locus YOL012C, strain htz1 0.219 | locus YOL147C, strain pex11, stronger effect = lower value 0.97 | locus YOR136W, strain idh2, stronger effect = lower value 0.966 | locus YOR144C, strain elg1, stronger effect = lower value 0.971 | locus YOR231W, strain MKK1, stronger effect = lower value 1.02 | locus YOR290C, strain snf2, stronger effect = lower value 0.894 | locus YOR316C, strain cot1, stronger effect = lower value 1.02 | locus YPL078C, strain atp4, stronger effect = lower value 0.947 | locus YPL240C, strain hsp82, stronger effect = lower value 0.98 | locus YPL256C, strain CLN2, stronger effect = lower value 1.05 | locus YPR119W, strain clb2, stronger effect = lower value 1.02 | locus YPR141C, strain kar3, stronger effect = lower value 0.995 | locus YPR163C, strain tif3, stronger effect = lower value 1.01 | locus YPR167C, strain met16, stronger effect = lower value 0.951
0.148 (active) and 1.01 (inactive): locus YJL095W, strain BCK1, stronger effect = lower value
